Source: the supplement of paper PMC3334620
Over roughly 33,000 sequences, “E-score (-0.5 to 0.5)” has its median near -0.017; the highest 2% begin near 0.3. This is one part of a sample in which the highest values are shown more often than they occur.

biological target: T1, Sut1 (UniProt P53032); assay: PBM E-score (8-mer binding enrichment) (E-score (-0.5 to 0.5)); higher = stronger / more preferred TF binding; conditions: protein concentration: 200 nM; construct: GST-full length
T1 sequence: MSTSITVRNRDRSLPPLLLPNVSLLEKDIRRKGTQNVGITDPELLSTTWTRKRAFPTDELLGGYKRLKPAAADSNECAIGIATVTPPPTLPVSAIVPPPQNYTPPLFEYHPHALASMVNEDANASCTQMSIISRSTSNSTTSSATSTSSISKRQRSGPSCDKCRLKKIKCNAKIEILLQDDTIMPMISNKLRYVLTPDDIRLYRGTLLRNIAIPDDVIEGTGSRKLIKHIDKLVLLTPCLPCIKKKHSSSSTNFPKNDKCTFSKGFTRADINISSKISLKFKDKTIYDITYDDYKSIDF
Method in brief: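 Masliner-normalised scans of fluorescent anti-GST signal were the basis for scoring. That signal came from GST-tagged yeast transcription factors applied at about 100-200 nM to double-stranded universal all-10-mer Agilent arrays on fresh or once-stripped slides. Each ungapped eight-base word, pooled with its reverse complement, received an E-score from the Universal PBM Analysis Suite.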

| Sequence | PBM E-score |
| --- | --- |
| ATATAAAA | 0.205 |
| TATCTCGA | 0.108 |
| CAGTTCTA | -0.125 |
| AACTTCTA | 0.131 |
| GACTTCAC | -0.00592 |
| CTAACGGC | 0.0477 |
| TTAATAAA | 0.341 |
| CATTTGCA | 0.0495 |
| CATCGGGG | -0.00411 |
| AAGCTCTC | -0.127 |
| GGACCGGA | 0.34 |
| CGGAGCGA | 0.325 |
| GCCGAACA | 0.126 |
| ACATCGGT | -0.034 |
| CACGGAGA | 0.355 |
| CACCGAAC | -0.0118 |
| TGTTCGAA | 0.103 |
| GGGAATTA | 0.143 |
| ACAACTCT | 0.0085 |
| AATGGATC | 0.0349 |
| AGTAATAG | 0.063 |
| GGCTTACA | 0.0643 |
| AGCCCATC | -0.23 |
| AGGGGCCG | -0.272 |
| ATCCGGGC | 0.127 |

| Sequence | PBM E-score |
| --- | --- |
| CCACTCCG | 0.444 |
| GCTCATGA | -0.172 |
| GCATCGGC | -0.241 |
| GACCTTCC | 0.0118 |
| CTCCTCCA | -0.147 |
| AGTCTCCC | -0.0841 |
| GCCGAGCC | -0.0648 |
| GGTATGAA | 0.114 |
| CGAGCCCG | -0.187 |
| CGTCCGGA | 0.27 |
| CCCCGTAA | 0.0974 |
| AATCCCAG | 0.0474 |
| GCTTTGAA | -0.00621 |
| ATTTCGGA | 0.396 |
| CGGACTAC | 0.464 |
| CGCCCGGA | 0.361 |
| TGGAATAA | 0.122 |
| GAGCCACC | -0.264 |
| CGATTCTA | -0.0107 |
| AGTAGACC | -0.172 |
| AAAACAAA | 0.312 |
| ATACTCCC | 0.108 |
| ACTGGAAT | 0.0551 |
| AACGGAGT | 0.478 |
| AATACTCC | 0.199 |

| Sequence | PBM E-score |
| --- | --- |
| ACCCCGGT | 0.191 |
| AGGATTTG | 0.0444 |
| AATTCGGC | -0.0483 |
| CCTCCGCA | -0.205 |
| AATTAAAG | 0.198 |
| GCGGAGAC | 0.183 |
| ACGGACAT | 0.404 |
| GTCCTAGA | -0.141 |
| CTAGGCTC | -0.149 |
| TATCCGAA | 0.304 |
| TGTAATAA | 0.315 |
| CAGGTGGC | -0.219 |
| ATGAGACA | -0.0116 |
| AGACTTTA | -0.111 |
| TAATATCA | 0.306 |
| AGTCCGGC | 0.467 |
| ACCGAGAA | 0.229 |
| CTGAAGAC | -0.0142 |
| ACCTCCGG | 0.322 |
| CATACTCC | 0.325 |
| GGCCCTCA | -0.279 |
| CCCGAAGG | -0.0908 |
| CAACAGTC | 0.0186 |
| ACAACTCA | 0.13 |
| AGACGAGG | -0.182 |

| Sequence | PBM E-score |
| --- | --- |
| ACGTCGAT | 0.0428 |
| ACCCCGAT | 0.342 |
| GCCCCGGA | 0.29 |
| ACTCGGAA | 0.323 |
| CCGGAATA | 0.294 |
| CTCGGAAG | 0.174 |
| GTCCCGCA | -0.159 |
| AGACGGAA | 0.0433 |
| CTCCGCGC | 0.327 |
| ACCCCGGC | 0.183 |
| ACCGCAAT | 0.1 |
| ATCCGCGC | -0.0272 |
| AGGGGGTA | -0.323 |
| ATGCACGG | -0.114 |
| CGGGCCCA | -0.109 |
| CATAACAC | 0.0299 |
| TGATTTAA | 0.3 |
| GGCTCCAA | 0.00981 |
| AGTCCGAA | 0.49 |
| CTGCGGAA | -0.0948 |
| TACCGGGA | 0.229 |
| CTCCCGAA | -0.0868 |
| ATGTTGGC | -0.0785 |
| AGCTCCGA | 0.464 |
| GACGCCTC | -0.125 |

| Sequence | PBM E-score |
| --- | --- |
| ATTCAGGA | 0.0993 |
| CATTGAAA | 0.249 |
| CCCGTTAG | -0.0959 |
| CCTCCGTC | -0.0539 |
| CCCGGAGC | 0.406 |
| AACAAGCG | -0.0413 |
| TCAAGAAA | 0.316 |
| ATGCGGAA | 0.0745 |
| ACCAAACT | -0.0181 |
| ACACTCGG | 0.00116 |
| CAGTCCGA | 0.411 |
| GCCTGGCA | -0.3 |
| GCCTTGGA | -0.0418 |
| TAAAAATA | 0.249 |
| AAGTTGTA | 0.0914 |
| AAAACTAG | 0.0495 |
| AGCGTAGC | -0.0963 |
| CGATTAAA | 0.237 |
| ACGCACTA | -0.0472 |
| AACTACAT | 0.141 |
| TCCATAGA | 0.00973 |
| ACCACTCT | -0.157 |
| AACTTATA | 0.31 |
| ATGCAGCC | -0.0379 |
| GTATAACA | 0.215 |

| Sequence | PBM E-score |
| --- | --- |
| CGATGTCC | 0.164 |
| CCTGGTCA | -0.307 |
| AAATGATC | 0.105 |
| TACTCGGA | 0.324 |
| ATTGCAAT | 0.0774 |
| GCGGACTA | 0.404 |
| GCGCTAAC | -0.0641 |
| CGTACGAG | -0.098 |
| AAGTCGGA | 0.226 |
| CGGGGCTC | 0.0261 |
| GAAACTTA | 0.307 |
| CATCTCCC | -0.138 |
| CGCCGATC | 0.137 |
| AGCTCGGC | -0.00249 |
| CCGCACGC | -0.237 |
| TTATAAAA | 0.314 |
| TATGAGGA | -0.0297 |
| ATGTTCGG | 0.181 |
| GTCCCCGA | 0.066 |
| ATCCGAAA | 0.272 |
| ACGTATTC | -0.0472 |
| CGTCCGAA | 0.125 |
| CATACGGC | -0.156 |
| AGCCTTTG | -0.165 |
| AAATGTAA | 0.206 |

| Sequence | PBM E-score |
| --- | --- |
| GACTCGCC | -0.158 |
| GTCCGATA | 0.362 |
| ACTTTGCG | 0.0957 |
| GTCCGCAC | 0.247 |
| AAAGATTA | 0.306 |
| CAATATCA | 0.188 |
| CACGTGCC | -0.186 |
| AGCTGCAG | 0.0539 |
| ACATCGGA | 0.351 |
| CATTCGGG | -0.0375 |
| GGAACTAC | -0.062 |
| GTCAGGAC | -0.206 |
| CCAGTAGA | -0.112 |
| CTCCGAAG | 0.457 |
| GAGAAGGA | -0.0992 |
| ATGATTTA | 0.222 |
| CATATTGA | 0.0287 |
| GAGTGAAC | -0.111 |
| ACTCATAC | 0.0873 |
| CCGATAAG | 0.111 |
| TCGGATAA | 0.318 |
| ATCTAGGG | -0.097 |
| CCTTCCGA | 0.134 |
| TGTCCGAA | 0.428 |
| CCGAGTAG | 0.112 |

| Sequence | PBM E-score |
| --- | --- |
| CATGCAGA | -0.15 |
| AATGCTTG | -0.238 |
| GCTAAAGC | -0.0213 |
| GCTAGTAC | -0.14 |
| AAATCCGG | 0.36 |
| ATCATTAG | 0.0427 |
| ACTTGAAC | 0.157 |
| ACGGTCCT | -0.258 |
| ATCTCCAG | -0.0734 |
| ATCCGGTA | 0.135 |
| ACAGTTCG | 0.183 |
| AGGAGTGA | -0.0299 |
| CCCCGGGG | 0.198 |
| AGCCACCT | -0.248 |
| AGTTCTCC | 0.0174 |
| GAATCGGA | 0.376 |
| ATCCGATC | 0.18 |
| AGAGTTCA | -0.0646 |
| GCGACTTA | -0.106 |
| ATCGCTGC | -0.111 |
| AAAAGATG | 0.0556 |
| ACCGGATA | 0.0607 |
| CTCGGAGC | 0.389 |
| TATTTCAA | 0.301 |
| GTCCTACA | -0.0165 |

| Sequence | PBM E-score |
| --- | --- |
| CGAGTTTA | 0.0867 |
| CCGGACTA | 0.48 |
| ACGGACCG | -0.0134 |
| CTTATAAA | 0.181 |
| ATATCCAA | 0.158 |
| AGTTAATC | 0.16 |
| GAATAAAA | 0.242 |
| ATACGCTG | 0.025 |
| ACCGGAAT | 0.204 |
| CTGGACTA | -0.0898 |
| CTCTCGGA | 0.32 |
| AGTCGGAG | 0.316 |
| ACACTTCA | 0.0715 |
| CGACAGCA | -0.0542 |
| GGATCGGA | 0.277 |
| GTTAATAA | 0.319 |
| ATCGGAAG | 0.253 |
| CTGAATTC | -0.102 |
| ACCGGAGC | 0.353 |
